The source of these data is ChEMBL document CHEMBL3988442, “University of Dundee, Small-Polar-MMV Screening Library” (2021).

Out of some 48,000 compounds screened, about 13,000 (27%) showed an effect of 50% or more. Some of the results follow.

The subject of this experiment is Wolbachia pipientis. The experiment is described as follows: Anti-Wolbachia Cell-Based Screen. The format is functional. On the set-up: scale not given: in the data most compounds retested in dose-response had high values. To be noted: 5 µM.
In the case of `CN(Cc1cccs1)C(=O)c1ccc(N2CCOCC2)c(F)c1`, the “Percent Effect” value is -5.296%. Consider `Cc1cccc(C(=O)N2C[C@@H]3OCCN(c4ncccn4)[C@@H]3C2)n1.O=C(O)C(F)(F)F.O=C(O)C(F)(F)F`, for which the “Percent Effect” value is recorded as -4.674%. As to `CC(C)n1[nH]c(=O)c2c1NC(=O)CC2c1ccc2ncccc2c1` (centres undefined), the “Percent Effect” value was 8.497%. The result for `CNC(=O)N1CC[C@H]2N(C)CC[C@@]2(C(=O)Nc2ccccc2)CC1` reads 2.294%; that for `Cc1nc(C(=O)Nc2cc(N3CCNC3=O)ccc2Cl)cs1`, -12.33%. Consider `COc1cccc(CNC2CCc3ccc(C)cc32)n1` (centres undefined), for which the “Percent Effect” value is listed as 12.65%. For the compound `CC(C)CCN1CCc2cc(C(=O)N(C)C)c(NCC3CC3)nc2CC1.O=C(O)C(F)(F)F.O=C(O)C(F)(F)F`, the “Percent Effect” value amounted to 98.43%. The result for `CC(=O)NC1CCCN(C(=O)CCc2cccnc2)C1` (centres undefined) reads 16.44%; that for `COCC(=O)N1CCN(S(=O)(=O)c2ccccc2)[C@H]2CS(=O)(=O)C[C@H]21`, 117.3%.

With `CC(C1CC1)N(C(=O)CNc1ccc(C#N)cc1)C1CC1` (centres undefined), the “Percent Effect” value was -11.75%.

As for `Cc1ncsc1C(=O)N1CCc2nnc(C3CCCCN3C)n2CC1` (centres undefined), the “Percent Effect” value is recorded as 103.3%. To `CN(C)Cc1noc2c1CN(Cc1ccc[nH]1)CC2` belongs 98.7%. Take `O=C(c1cc[nH]n1)N1CCc2ncnc(NCc3ccccn3)c2CC1`: the “Percent Effect” value is reported as -6.382%. To `Cc1ccc(CNCC2Cn3nnc(-c4cccc(F)c4)c3CO2)o1.O=C(O)C(F)(F)F` (centres undefined) belongs -4.594%. To `c1cnnc(N2CCCC2CNCc2ccsc2)c1` (centres undefined) belongs -3.279%; to `CC(C)c1cc(NCC(O)CO)n2nccc2n1` (centres undefined), 7.798%. To `CC(O)(CCc1ccccc1)CNC(=O)c1ccsc1` (centres undefined) belongs 16.96%. Take `CC(=O)N1CCC2(CC1)CNc1c(F)cccc12.Cl`: the “Percent Effect” value is listed as 98.89%. `COCc1nc(CN2CCN(c3ccc(OC)cc3)C(=O)C2C)no1` (centres undefined): the “Percent Effect” value turned out to be 94.02%. Regarding `NC(=O)Cc1csc(NC(=O)C2CSCCC(=O)N2)n1` (centres undefined), the “Percent Effect” value turned out to be 2.989%.

With `CC(C)c1noc(CN2CCOCC2C)n1` (centres undefined), the “Percent Effect” value is reported as 107.7%. As for `COC(=O)N1CCCC(NC(=O)NCc2csc(C)n2)C1` (centres undefined), the “Percent Effect” value is given as -0.338%. On to `Cn1cccc1C(=O)NCc1cnc2n1CCN(C(N)=O)CC2`, for which the “Percent Effect” value is -2.634%. With `CC(C)Cc1ncc2c(n1)CN(C(=O)Cn1c(=O)oc3ccccc31)C2`, the “Percent Effect” value came to -4.555%.

In the case of `Cn1cnc2c1C(COCC1CCOCC1)CN(c1ncccn1)C2.O=C(O)C(F)(F)F.O=C(O)C(F)(F)F` (centres undefined), the “Percent Effect” value amounted to -12.76%.

Take `CC1CN(C(=O)NCCNc2cnccn2)CCO1` (centres undefined): the “Percent Effect” value came to 93.32%. The result for `O=C(C1CCC2(CCN(Cc3cccnc3)CC2)CO1)N1CCCC1.O=C(O)C(F)(F)F.O=C(O)C(F)(F)F` (centres undefined) reads 90.21%; that for `CCc1nnc(N[C@H](C)c2cccc(OC)c2)o1`, -47.91%; that for `O=C(CCS(=O)(=O)C1CCCC1)NCCc1ccc2c(c1)OCCO2`, -0.351%. To `COCC(=O)N1CCCC1c1cc(N2CCN(C(C)=O)CC2)cc(C)n1` (centres undefined) belongs 110.9%; to `COCCNC(=O)c1cc2c(s1)CCN2S(C)(=O)=O`, 90.75%.

Regarding `Cc1nnc2n1CCN(C(=O)CN1C(=O)C(C)Oc3ccccc31)C2` (centres undefined), the “Percent Effect” value is listed as 3.234%. To `CCn1c(CN(C)C)nnc1C1CCN(Cc2ccc(Cl)c(F)c2)CC1` belongs -16.98%; to `CC(C)C(=O)N1CCC2(CC1)NC(=O)[C@H]1CN(Cc3cccnc3)C[C@H]12`, -21.16%; to `CCc1nc(CN(C)C(=O)CSC)no1`, 99.89%.

As to `Cc1nc(C)n(CC2CCCN(Cc3cccnc3)C2)n1` (centres undefined), the “Percent Effect” value is listed as 89.08%. To `CCc1ccc(CN2C[C@H](OCC(=O)N(C)C)[C@H]3COC[C@H]32)o1.O=C(O)C(F)(F)F` belongs 117.7%. To `CC(Nc1ccc(N2C(=O)CCCC2=O)cc1)c1ccc(C#N)cc1` (centres undefined) belongs -5.853%; to `Cc1ccc(CN2CC(C(=O)Nc3ccccc3)C3(CCOCC3)C2)o1.O=C(O)C(F)(F)F` (centres undefined), 17.76%.

As for `Cc1cc(-c2cccc3c2CCNC3)cnc1-n1cnnc1`, the “Percent Effect” value is listed as 3.521%. To `CN(c1ncccc1CNS(=O)(=O)N1CCOCC1)C1CCCCC1` belongs 1.985%; to `Cc1cnc(CN(Cc2ccc(C#N)cc2F)C2CCN(C)C2)o1` (centres undefined), 0.7186%. Take `CCN(C)S(=O)(=O)N(Cc1cscn1)c1ccccc1`: the “Percent Effect” value was -21.13%. Consider `Cc1ccc(N2CCc3sc(C(=O)N4CCOCC4)cc32)nn1`, for which the “Percent Effect” value was determined as 84.11%. To `CC(C)c1cc(NCC(O)c2ccccn2)n2nccc2n1` (centres undefined) belongs 16.27%; to `CCc1ncnc2c1CCN(S(=O)(=O)CC)CC2`, 104.4%. As to `CCc1nc(C2CCCN2CC(=O)Nc2nncs2)no1` (centres undefined), the “Percent Effect” value is recorded as -0.024%. To `O=C1CCCC2(CCN(C(=O)c3cnccn3)CC2)N1` belongs -3.096%.

As to `O=C(O)C(F)(F)F.O=C(c1ccco1)N1CCCC2(CN(Cc3ccc(F)cc3)CCO2)C1` (centres undefined), the “Percent Effect” value was -3.961%. To `O=C(NCC1CCCO1)c1nc2c(s1)CCCN2Cc1ccccc1` (centres undefined) belongs 98.1%; to `CCN(C)c1ncnc2c1CCN(C(=O)N1CCOCC1)CC2`, -3.195%. To `CCN(Cc1ccoc1)C(=O)c1ccncc1O` belongs 2.225%; to `COc1cccc(C(=O)N2CCN(C(=O)CCn3ccnc3)CC2)c1`, -2.961%. The result for `COc1ncccc1NC(=O)c1cccc(C)n1` reads -5.429%; that for `c1cnn(CC2CN(CCCOc3ccc4c(c3)OCO4)CCO2)c1` (centres undefined), 1.566%. As for `CC(C)N(C)[C@@H]1CCN(Cc2nccs2)[C@H]1Cc1ccncc1.O=C(O)C(F)(F)F.O=C(O)C(F)(F)F.O=C(O)C(F)(F)F`, the “Percent Effect” value is recorded as -17.48%.

With `COc1ccc(-c2nc(CCNCc3ccncc3)co2)cc1`, the “Percent Effect” value came to 89.2%. To `CC(C)C(=O)Nc1ccc(Sc2nncn2C)c(Cl)c1` belongs 7.85%; to `CN(C)c1ncnc2c1CCN(CC1CCOCC1)CC2.O=C(O)C(F)(F)F`, -9.241%; to `Cc1c(CNS(=O)(=O)c2cccc(COC(C)C)c2)cnn1C`, -15.21%.

Regarding `COC(=O)C(C)N1CCCc2cc(OC)ccc2C1` (centres undefined), the “Percent Effect” value is listed as -9.406%. On to `COc1ccc(C(=O)C2CCCN(c3cc(N)ncn3)C2)c(C)c1` (centres undefined), for which the “Percent Effect” value was -12.01%. With `Cc1noc(C)c1CN1CC2(CCN(C(=O)c3c[nH]cn3)C2)CC1=O` (centres undefined), the “Percent Effect” value was -8.686%. The result for `CCCC(=O)N1CCc2c(CNS(C)(=O)=O)cncc2C1.Cl` reads 100.5%; that for `Cc1c(C(=O)N2CCCC2c2cnn(C)c2)nnn1-c1ccccc1` (centres undefined), -1.391%; that for `CCOc1ccc(NCc2cnc(N3CCN(C)CC3)nc2)cn1`, -2.404%. The result for `O=C(NC1CC1)C1CCN(c2nc3nc[nH]c(=O)c3s2)CC1` reads 99.33%; that for `CCOc1ccc(N(C)Cc2nnc(C3CC3)o2)cc1`, -1.111%. The result for `c1cnc(-c2nc(CN3CCCC(Cn4cncn4)C3)cs2)nc1` (centres undefined) reads 1.551%; that for `O=C(c1cnc2[nH]c(=O)[nH]c(=O)c2c1)N1CCCC1C1CCCCC1` (centres undefined), 5.907%; that for `Cc1cc2ccccc2n1CCC(=O)N1CCN(C)CC1C(N)=O` (centres undefined), 104.9%. With `CC(C)NC(=O)c1nc2c(s1)CCCN2C(C)C`, the “Percent Effect” value is reported as 3.81%.

Regarding `COCc1cn(C2CCN(CCC(C)c3ccccc3)CC2)nn1` (centres undefined), the “Percent Effect” value stood at 99.11%. To `Cc1ccc(S(=O)(=O)N2C[C@H](C3CC3)[C@@H](N)C2)cc1F` belongs -0.3318%; to `COc1c(C2CCCN2C(=O)c2nccnc2N)c(C)nn1C` (centres undefined), 108.6%. Regarding `O=C(O)CSc1nnc(-c2ccn[nH]2)n1-c1ccccc1C(F)(F)F`, the “Percent Effect” value was determined as -29.49%.

For the compound `CNC(=O)[C@@H]1C[C@H](N)CN1S(=O)(=O)c1cc(C)c(Cl)cc1C`, the “Percent Effect” value is 4.211%.

Consider `CN(Cc1ccsc1)C(=O)c1nc(N2CCCC2)ncc1Cl`, for which the “Percent Effect” value is reported as -53.64%.

As for `COc1cccc(CCC2CCCN(C(C)=O)C2)c1` (centres undefined), the “Percent Effect” value is on record as -117.1%. To `CCCS(=O)(=O)N1CCn2cc(CNc3ccccn3)nc2C1.O=C(O)C(F)(F)F` belongs -1.498%; to `CNS(=O)(=O)CCCn1nnc(-c2ccc(F)c(C)c2)n1`, -16.4%. To `CS(=O)(=O)CC(=O)N(CCN1CCOCC1)Cc1ccco1` belongs -25.1%. Take `O=S1(=O)[C@@H](c2ccccc2)[C@H](CO)CN1c1ccccc1`: the “Percent Effect” value turned out to be 106.6%. To `CC(Nc1ccc(CN2CCCC2=O)cc1)c1ccc(C#N)cc1` (centres undefined) belongs 3.244%; to `COCCN1CCC(c2nc3ccc(N4CCCC4)cn3n2)CC1.O=C(O)C(F)(F)F`, -8.298%; to `FC(F)(F)c1nc(NC2CCCCC2)c2ccccc2n1`, 111.5%.

On to `O=C(NCC(O)c1ccc(F)cc1)C1CCN(C2CCCCC2)CC1` (centres undefined), for which the “Percent Effect” value is reported as 4.274%. To `Cc1cc2occ(CC(=O)N3CCC4(CCCN(C)C4=O)C3)c2cc1Cl` (centres undefined) belongs -29.71%; to `c1ccc(CCN2CCN(c3ccc4nncn4n3)CC2)nc1`, -2.088%; to `O=C(NCCCC(=O)N1CCN(CC2CC2)c2ccccc21)C1CC1`, -7.741%. To `Cc1cccc(C(=O)N2CCN(C)CC2)c1NC(=O)c1ccncc1` belongs -3.532%; to `COCCN(C)C[C@@H]1CN(C(=O)c2ccc(O)c(Cl)c2)C[C@@H]1CO`, 127.9%; to `NC(=O)c1cccc(CNC/C=C/c2ccccc2)c1`, -6.459%. To `Cc1ccc(N2CCCC3(CCN(C(=O)NC4CCCC4)C3)C2)nn1` (centres undefined) belongs 1.477%.

For the compound `C[C@H](C(=O)N1Cc2ccccc2CC2(CCCN2C)C1)c1ccccc1` (some centres undefined), the “Percent Effect” value is given as 111.3%.

Regarding `NS(=O)(=O)c1ccc(C(=O)N2CCCC2c2ccccc2)o1` (centres undefined), the “Percent Effect” value was 114.9%. The result for `Cc1ncsc1C(=O)N1CCc2[nH]nc(-c3ccc4c(c3)OCO4)c2C1` reads -9.39%.

Take `O=C1CCCN1CCCC(=O)N1CCCCC1c1ccc(F)cc1` (centres undefined): the “Percent Effect” value is on record as -8.614%.

In the case of `CC(NC(=O)C1CCN(S(N)(=O)=O)CC1)c1cccc(OC(F)F)c1` (centres undefined), the “Percent Effect” value was 6.374%. To `CN(c1nc(Cn2cnccc2=O)cs1)C1CC1` belongs 6.38%. The result for `O=C(c1ccncc1)N1C[C@@H]2CC[C@H](C1)N(C(=O)N1CCOCC1)C2` reads 7.35%; that for `CC1=C[C@@H](CNS(C)(=O)=O)[C@H](C(C)C)C[C@H]1CC(=O)NCCN(C)C`, 5.044%. The result for `CC1(C)CC(N(Cc2cccnc2)Cc2cccc(F)c2)CC(C)(C)N1.O=C(O)CC(O)(CC(=O)O)C(=O)O` reads 152.9%; that for `COc1cnc(C2(O)CCN(C(=O)c3ccccn3)CC2)c(OC)n1`, 107.9%.
